Assay outcomes from PubChem.
A selection: hits, their analogues and other compounds. The true share with any hit is near 21%.
Pf growth 96h = P. falciparum growth inhibition at 96 hour, primary screen for plastid delayed-death inhibitors. Potency, µM (highest dose often 28.7 µM), for the others: at the highest dose activity change, negative = inhibition, most hits filed as inhibitors. AID 504834. P. falciparum luciferase reporter growth, 96 h. 6.9% of 320,000 active; further: potency means the concentration at half of the fitted maximal effect; on the % scale 0 is the no-effect control and ±100 the full control effect
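Infected RBCs, 2% Hct / 0.05% parasitemia final; luciferase-reporter P. falciparum; cpd 96 h, 37 C, 5% CO2; luciferase detection reagent; luminescence.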
Pf growth 48h = P. falciparum growth inhibition at 48 hours (one generation); Potency, µM (top dose mostly 28.7 µM), for inactives: at the top dose activity change, negative = inhibition, actives largely listed as inhibitors; 5.9% of 310,000 active; P. falciparum luciferase growth in erythrocytes, 48 h; further: potency means the concentration at half of the fitted maximal effect; on the % scale 0 is the no-effect control and ±100 the full control effect
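Read-out is firefly luciferase luminescence from an integrated reporter in P. falciparum, so falling signal marks reduced parasite growth. Infected erythrocytes were at 2% hematocrit and 0.1% parasitemia (final) in Albumax-supplemented RPMI 1640.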
CHX counter = counter-screen hit for Shiga toxin inhibitors, cycloheximide | cell reporter, cycloheximide protein synthesis inhibition counterscreen | max response, % | 12% of 300,000 active; in the data active means max response mostly above about 13%, no sharp cut-off; inactive means mostly below about 14%; further: read at 38.3 µM for the half of the compounds with a filed dose; 0% is about no effect
Shiga inhibitor = Shiga toxin inhibition | inhibition, % at 38.7 µM | 9.2% of 290,000 active | Vero cells, Shiga toxin protein synthesis inhibition reporter; in the data active means inhibition mostly above about 28%, no sharp cut-off; inactive means mostly below about 43%; further: 0% is about no effect
* = called active by the depositor; u = inconclusive; x = no result shown; + = active, no number; ! = not confirmed by another sample; [ ] = another dose, or the depositor's remark. Unless noted, the call rests on the fitted dose curve; in most records, active means well fitted inhibition curve with a large enough effect; inconclusive means small, poorly fitted or top-dose-only effect, or another doubt; inactive means no such curve, though single readings can be large or run the other way.

SMILES	Pf growth 96h	Pf growth 48h	CHX counter	Shiga inhibitor
C[C@H](NC(=O)[C@@H]1CSC2c3ccccc3C(=O)N21)C(=O)NCCc1ccccc1 (stereo not given in full)	96%	50%	43*	51*
Cc1ccc(-n2nc(-c3ccc(OC(F)(F)F)cc3)cc2N)cc1C	-11%	-62%	15*	33
O=C(NNc1ccccc1[N+](=O)[O-])Nc1ccc(F)cc1	72%	32%	13	33*
CCOC(=O)c1c(/N=C/C2=C(O)CC(C)(C)CC2=O)sc(C(C)=O)c1C	34%	22%	23*	57*
O=C(CCSc1ccc(F)cc1)NNC(=O)c1ccc([N+](=O)[O-])cc1	-11%	-26%	x	x
CC(C)NCCOc1cccc(Br)c1	-2%	x	-1	-21
CCCCCCCCCCOC(=O)Cn1c(COc2ccc(OC)cc2)[n+](C)c2ccccc21	4.7µM*!	4.1µM*	14	-2
Cc1ccc(C(=O)N(C)Cc2ccccc2)cc1S(=O)(=O)N1CCOCC1	23%	-29%	-3	-6
Cc1ccc(CNC(=O)CS(=O)(=O)c2cn(CC(=O)N3CCOCC3)c3ccccc23)cc1	u	-10%	0	-11
C=CCn1c(C)cc(C(=O)COc2nncc3ccccc23)c1C	22%	x	69*	159*
CCOC(=O)c1cc(C#N)c(Oc2cccc(C(F)(F)F)c2)nc1-c1ccccc1	u	13µM*	0	25
COc1ccc([C@H]2CC(=O)C=C(c3ccc(SC)cc3)C2)cc1	58%	-5%	x	x
C=CCn1c(CCC(=O)O)ccc1-c1ccccc1	88%	-12%	-3	4
NS(=O)(=O)c1ccc2nc(NC(=O)c3ccc4c(c3)OCCO4)sc2c1	0%	-19%	-2	-11
NS(=O)(=O)c1ccc(CNS(=O)(=O)c2ccc3ccccc3c2)cc1	u	12%	2	-32
Cn1c2cc(Br)sc2c2cnn(Cc3c(F)cccc3F)c(=O)c21	1%	25%	x	x
COc1cc2c(cc1CN1CCN(C(=O)c3cc(OC)c(OC)c(OC)c3)CC1)OCO2	u	u	-1	-4
COc1ccccc1-n1cnnc1SCC(=O)Nc1cccc(S(N)(=O)=O)c1	19%	-8%	-7	4
COc1cc(/C=C(\C#N)C(=O)Nc2ccc(SC(F)F)cc2)cc(OC)c1OC	5.2µM*	x	-3	-16
CCOC(=O)Cc1nnc(NC(=O)Nc2ccccc2)s1	-10%	6%	16	31
CCSc1ncnc2sc3c(c12)CCC3	-24%	x	-1	-2
CC(C)C1C(=O)CC(c2ccccc2)NC1c1ccccc1 (stereo not given)	1.2µM*	-28%	-1	-9
CCOc1ccc(NC(=S)NNc2ccnc3cc(Cl)ccc23)cc1	2.1µM*	u	8	-8
CN(C)/C=N/c1ncc(C(=O)c2ccccc2)s1	126%	149%	52*	66*
COc1ccc(NC(=O)C2CCN(C(=O)[C@@H]3Cc4ccccc4CN3C(=O)OC(C)(C)C)CC2)cc1	u	u	-3	21
SMILES	Pf growth 96h	Pf growth 48h	CHX counter	Shiga inhibitor
Cc1cc(/C=C2/C(=O)N(C)C(=S)N2C)c(C)n1C1CC1	u	u	14*	20
Cc1ccc(NC(=O)COC(=O)c2ccc3c(c2)NC(=O)C2CCCN32)cc1 (stereo not given)	11%	10µM*	-6	28
CC(=O)c1ccc(NC(=O)/C(=C\c2ccc(F)cc2)NC(=O)c2ccco2)cc1	231%	-7%	-5	-6
Nc1nc(Nc2ccccc2F)nc(NCc2ccco2)c1[N+](=O)[O-]	u	-19%	39*	49*
O=C(CCNC(=O)c1ccc(Br)cc1)NCCCSc1ccccc1	4%	-21%	x	x
CCOc1ccccc1NC(=O)N1CCCc2ccccc21	145%	2%	12	33
CCc1nnc(NC(=O)CN2CCN(Cc3ccc(C)cc3)CC2)s1	9.3µM*	-12%	-3	-4
Cc1ccc(C(C(=O)NC2CCCCC2)N(C(=O)Cc2c[nH]c3ccccc23)c2ccccc2)o1 (stereo not given)	u	9.3µM*	-2	-1
CN(CC(=O)Nc1ccc(F)cc1)C(=O)COC(=O)/C=C/c1ccccc1[N+](=O)[O-]	-7%	-8%	x	x
Cc1cccc(NC(=O)CC2CCC2)c1	x	22%	20*	12
O=C(Nc1cccc(-c2cnc3ccccc3n2)c1)c1ccccc1	39%	-63%	31	47
Cc1ccc(NC(=O)Cc2ccccc2)c(C)c1	0%	17%	17	17
COc1cccc(/C=N/Nc2ccc([N+](=O)[O-])cn2)c1O	u	u	40*	91*
O=C(COC(=O)c1ccco1)NC1CCCCC1	x	2%	22*	17
Cc1onc(-c2ccccc2)c1C(=O)N1CCN(c2ncccc2C(F)(F)F)CC1	u	u	0	-3
CCc1nnc(NC(=O)c2cccc(NC(=O)C(C)C)c2)s1	43%	68%	45*	67
COc1ccc(C(=O)/C(=C/c2cccs2)c2nc3ccccc3o2)cc1	u	x	43*	93*
CN1CCCN(C(=O)/C=C/c2ccc(F)cc2)CC1	49%	28%	16*	9
COc1cc(C(=O)N/N=C/c2ccc(OC)c(CN3CCN(c4ccc(F)cc4)CC3)c2)ccc1O	-1%	u	6	52
Cc1ccc(NS(=O)(=O)c2cc(C(=O)NCCSc3ccc(C)cc3)ccc2C)cc1	12µM*	u	9	-10
O=c1[nH][nH]c(=O)c2c(NS(=O)(=O)c3ccccc3)cccc12	u	2%	36*	62*
CC(C)NC(=O)c1onc(CSc2cccc(Cl)c2)c1C(=O)O	0%	6%	-2	-6
Cc1ccc(S(=O)(=O)N2CCCCC2C(=O)NCc2ccco2)cc1 (stereo not given)	5.2µM*	u	0	22
CCOCCCNCc1ccc(OCc2ccccc2Cl)cc1	u	u	-4	-13
CCOC(=O)C1CCCN(C(=O)CCn2nnnc2CN2CCOCC2)C1 (stereo not given)	6%	42%	8	-5
O=C(O)c1cc(N=Nc2c(O)ccc3ccccc23)cc(C(=O)O)c1	u	u	8	-1
Cc1cc2ncn(C(=O)c3ccc4c(c3)OCO4)c2cc1C	2.9µM*	35%	11	31
COc1nccnc1NS(=O)(=O)c1ccc(N)cc1	u	8%	-3	-9
N/C(=N\OC(=O)COc1ccc(Cl)cc1Cl)c1cccnc1	2%	176%	54*	78*
